The campaign covered roughly 53,000 compounds. About 900 (1.7%) showed an effect of 50% or more. The full list was thinned out, with strong results kept by preference.
Each compound was assayed on Mycobacterium tuberculosis (assay: Cornell - Phenotypic assay to identify agents that inhibit growth of Mycobacterium tuberculosis). Settings: 10 mM as filed; unlikely as a test dose.
Type: functional
Design: scale not given: direction of the effect not stated beside the values
With `Cc1cccnc1NCCNC(=O)c1cnc(-c2cccs2)nc1O` the “Percent Effect” value was 19.3%.
`COCCC(=O)N1CCC(c2cncc(Oc3cccnc3)n2)CC1` was tested, and the “Percent Effect” value was -4.018%.
In the case of `Cc1ccc(-c2cc(C(=O)NCCC3=CCCCC3)[nH]n2)o1`, the “Percent Effect” value is reported as 52.86%.
With `Cc1ccc(OCCC(=O)N2CCN(c3cnccn3)CC2)cc1C` the “Percent Effect” value was 39.73%.
In the case of `Cc1c[nH]c(CN(C)C(=O)[C@]23CNC[C@H]2CNC3)n1`, the “Percent Effect” value is reported as -19.02%.
For `COc1ccccc1OCCN(C)c1cc(C)nc(N)n1`, the “Percent Effect” value was -1.717%.
`Cc1cnc(-c2nc(O)c3c(n2)CN(C(=O)C2CCOC2)CC3)cn1` (stereo not drawn) was tested, and the “Percent Effect” value was 13.55%.
In the case of `CC(C)N1CC(n2ccnc2-c2nccn2C)CC1=O` (stereo not drawn), the “Percent Effect” value is reported as -23.92%.
In the case of `O=C(Cc1cccnc1)N1CC(Cc2nccc3cc[nH]c23)C1`, the “Percent Effect” value is reported as 4.598%.
With `O=C(Cn1ncc2c(c1=O)CCCCC2)Nc1cccc2[nH]ccc12` the “Percent Effect” value was 32.47%.
In the case of `Cc1nc(N)cc(C2(C)CCCNC2)n1` (stereo not drawn), the “Percent Effect” value is reported as 52.22%.
In the case of `COC(=O)C1=NOC(Cc2cc(OC)c3c(c2)OCO3)C1` (stereo not drawn), the “Percent Effect” value is reported as 104.6%.
With `CCOC(C)c1nc(Cn2cccn2)cs1` (stereo not drawn) the “Percent Effect” value was 9.263%.
`CN1CC(Nc2nc3c(cnn3C(C)(C)C)c(=O)[nH]2)CCC1=O` (stereo not drawn) was tested, and the “Percent Effect” value was 12.63%.
For `CCN(C(=O)Cc1ccc(NC(=O)NC2CC2)cc1)c1ccccc1`, the “Percent Effect” value was -6.305%.
For `c1ccc2sc(N3CCC4(CCCN4Cc4ncc[nH]4)CC3)nc2c1`, the “Percent Effect” value was 60.65%.
With `COCCn1ccc2c(NC(=O)c3n[nH]c4c3CCCC4)cccc21` the “Percent Effect” value was 70.2%.
For `COCc1cc(CNCc2c(C)n(CC(N)=O)c3ccccc23)n[nH]1`, the “Percent Effect” value was 35.48%.
For `Cc1cc(C(F)F)nn1C(C)C(=O)NCc1ncc[nH]1` (stereo not drawn), the “Percent Effect” value was 51.24%.
`COc1ccc(NC(=O)CCn2nc(-c3cccs3)oc2=O)cc1OC` was tested, and the “Percent Effect” value was -4.295%.
With `CCN1CCc2nc(N3CCOCC3)nc(NC(C)C)c2C1` the “Percent Effect” value was 16.58%.
With `Cc1cc(-c2cnc(NC3CC3)nc2-c2ccco2)on1` the “Percent Effect” value was 47.86%.
In the case of `CCN(C(=O)c1nc2c(s1)CCCN2c1ccc(C)nn1)C(C)C`, the “Percent Effect” value is reported as 10.96%.
For `CN(Cc1cccnc1)[C@@H]1CN(c2ncc(F)cn2)[C@@H]2CCCO[C@H]12`, the “Percent Effect” value was 19.63%.
In the case of `Cc1ccc(-c2cc(CS(=O)(=O)NC3CCCNC3=O)on2)cc1` (stereo not drawn), the “Percent Effect” value is reported as -20.71%.
For `Cc1noc(-c2c[nH]nc2C2CCCN2C(=O)c2ccccc2)c1C` (stereo not drawn), the “Percent Effect” value was -2.6%.
In the case of `CCOc1cncc(N2CCCC2c2nnc3n2CCCCC3)n1` (stereo not drawn), the “Percent Effect” value is reported as 14.34%.
In the case of `CN(C)C(=O)CN1C[C@H]2CN(Cc3cccc(F)c3)C(=O)[C@H]2C1.O=C(O)C(F)(F)F`, the “Percent Effect” value is reported as 15.1%.
`CCc1nc(C2CCCN2C(=O)c2cc(Cl)c[nH]2)no1` (stereo not drawn) was tested, and the “Percent Effect” value was 23.06%.
For `CS(=O)(=O)N1CC(c2nc(N)ncc2-c2ccc(F)cc2)C1`, the “Percent Effect” value was 26.29%.
With `COC1CCN(S(=O)(=O)NCC2COc3ccccc3C2)CC1` (stereo not drawn) the “Percent Effect” value was 23.14%.
With `COCc1nc(C(=O)OCC2CCN(c3ccccc3)C2)cs1` (stereo not drawn) the “Percent Effect” value was 17.1%.
In the case of `O=C(NCCc1cccs1)C1(N2CCCCC2)Cc2ccccc2C1`, the “Percent Effect” value is reported as 15.22%.
In the case of `CCn1cncc1CN1CCc2nc3sccc3c(=O)n2CC1`, the “Percent Effect” value is reported as 47.13%.
For `COc1ccc(N2CCN(C(=O)C3CN(C)C(=O)N3)CC2(C)C)cc1` (stereo not drawn), the “Percent Effect” value was 2.102%.
With `Cc1nnc(N2CCCC3(CN(Cc4nccn4C)CCO3)C2)o1` (stereo not drawn) the “Percent Effect” value was -3.973%.
In the case of `Cc1nc2sccn2c1CNC1(c2ccccc2F)CCCC1.O=C(O)CC(O)(CC(=O)O)C(=O)O`, the “Percent Effect” value is reported as 21.81%.
`Cc1ccc(CN2CCC3(CCCN3C(=O)C(C)C)CC2)o1` was tested, and the “Percent Effect” value was -8.279%.
For `CS(=O)(=O)N1CCN(Cc2ccc(F)cc2Br)CC1`, the “Percent Effect” value was 31.68%.
With `Cc1cnn(CC2CCCN2CCc2nc3ccccc3c(=O)[nH]2)c1` (stereo not drawn) the “Percent Effect” value was 106.5%.
For `CCN(C(=O)Cc1ccc(NCc2ncc[nH]2)cc1)c1ccccc1`, the “Percent Effect” value was 52.94%.
In the case of `CCC(CN1CCOCC1)n1cncc1-c1ccc2c(c1)CCCN2C.Cl` (stereo not drawn), the “Percent Effect” value is reported as 15.31%.
For `Fc1cccc(NCc2ncc[nH]2)c1`, the “Percent Effect” value was 35.73%.
For `O=C(c1cc(C2CCCCC2)no1)N1C[C@H]2C[C@H](O)C[C@H]2C1`, the “Percent Effect” value was 24.89%.
For `CNC(=O)Cn1c(-c2ccco2)nn(-c2ccccc2OC)c1=O`, the “Percent Effect” value was -0.5787%.
`O=S(=O)(NC1CCCCC12OCCO2)c1cc(F)cc(F)c1` (stereo not drawn) was tested, and the “Percent Effect” value was 56.69%.
In the case of `Cc1cc(NCc2cccc(C#N)c2)ccc1C(N)=O`, the “Percent Effect” value is reported as 38.13%.
With `CCc1cc(NCc2ccccc2CN2CCCC2)n2ncnc2n1` the “Percent Effect” value was -6.247%.
`N#Cc1ncn(CCS(=O)(=O)c2ccc(Cl)cc2)n1` was tested, and the “Percent Effect” value was -29.79%.
For `CC(C)c1cc(C(=O)N2CCN(c3ccc(F)c(Cl)c3)CC2)n(C)n1`, the “Percent Effect” value was 54.92%.
`COc1cccc(CNC(=O)Cn2ccc3c(C)nn(C)c3c2=O)c1` was tested, and the “Percent Effect” value was 4.678%.
For `CNc1nc(C(=O)NCc2cccnc2N(C)C2CCCCC2)cs1`, the “Percent Effect” value was 51.53%.
For `Cc1ncc2c(n1)CN(CC(=O)Nc1c(C)nn(C)c1C)CC2`, the “Percent Effect” value was -7.381%.
With `COc1ccccc1C(=O)N1CCOC2(CCCN(C(C)=O)C2)C1` (stereo not drawn) the “Percent Effect” value was 23.26%.
In the case of `O=C(CN1CCOCC1)Nc1ccc(C(F)(F)F)cc1Cl`, the “Percent Effect” value is reported as -3.484%.
For `COc1ccc(-c2cc(C3CCCCCN3S(=O)(=O)N(C)C)on2)cc1` (stereo not drawn), the “Percent Effect” value was 15.93%.
With `c1cnc(N2CCCC(c3csc(Nc4cnccn4)n3)C2)nc1` (stereo not drawn) the “Percent Effect” value was 29.09%.
With `Cc1nc(-c2ccccc2)nc2c1CCN(Cc1nccn1C)CC2` the “Percent Effect” value was 6.349%.
For `O=C(O)C1CCCN1c1nc(C2CC2)cc(C(F)(F)F)n1` (stereo not drawn), the “Percent Effect” value was 4.747%.
For `Cc1cc(N2CCC(Cc3ccccc3)CC2)nc(-c2ccncc2)n1`, the “Percent Effect” value was 82.9%.
`Cn1cnnc1CN1CCC2(CCCN(C3CCCCC3)C2=O)C1` (stereo not drawn) was tested, and the “Percent Effect” value was 8.326%.
For `Cc1cc(N2CCSCC2)ccc1NC(=O)N(CCO)C1CC1`, the “Percent Effect” value was 109.4%.
In the case of `CCc1cc(O)n2nc(C3CCN(C(=O)c4ccccn4)CC3)cc2n1`, the “Percent Effect” value is reported as 37.19%.
